Test results published in PubChem BioAssay (Tox21).
Records with an inconclusive call do not appear. Calls of active or inactive are those of the source. The call rests on the fitted dose curve; in most records, active means well fitted inhibition curve with a large enough effect in the repeat runs; inconclusive means weak or mixed curves, or effect the other way; inactive means no such curve, though single readings can be large or run the other way. Non-standard residues stand in square brackets, D forms with d. Residues, ends and D or L forms follow the SMILES beside them. *: point of attachment. Sta = CC(C)C[C@H](N)[C@@H](O)CC(=O)O; Isovaleryl = CC(C)CC(=O)*

Biological target: Nuclear receptor ROR-gamma (Homo sapiens) (UniProt P51449)
Assay: qHTS assay to identify small molecule antagonists of the retinoid-related orphan receptor gamma (ROR-gamma) signaling pathway (AID 1159521; further: top concentration of the series differs between compounds; nearly all actives have a fitted effect of over 50% in size)
Settings: Tet-on RORgamma CHO cells, RORE-luciferase, 16 h; series mostly up to 92.4 µM
Excerpt: U.S. Tox21 Program National Center for Advancing Translational Sciences [NCATS] NIH Chemical Genomics Center [NCGC] U.S. Environmental Protection Agency [EPA] National Institutes of Environmental Health Sciences [NIEHS] National Toxicology Program [NTP] U.S. Food and Drug Administration [FDA] Tox21 Assay Overview: Nuclear steroid hormone receptors are involved in many biological processes including inflammatory responses, cell proliferation, and apoptosis. Environmental factors or compounds disrupting these nuclear receptor pathways and gene expression may promote susceptibility to immunotoxicants and autoimmune diseases. One important group of these expression factors are the retinoid-related orphan receptors. To assess compounds that may interfere with the retinoid-related orphan receptor gamma (ROR-gamma) transcription factor, a cell-based luciferase assay was used. The CHO cell-based assay utilizes a TET-inducible ROR expression factor and ROR response element-LUC reporter gene. Reporter gene activity was induced using Doxycycline Hyclate and measured after 16 hr incubation. Tet-on ROR gamma CHO cells were used to screen against the Tox21 10K compound library for ROR gamma antagonists by quantification of decreased reporter gene activity in terms of decreased luminescence.
Tox21 Assay Protocol Summary: Tet-on ROR gamma CHO cells were dispensed at 1,000 cells in 4 uL of culture medium per well into white wall/solid bottom 1536-well plates using a Multidrop Combi (Thermo Scientific, Waltham, MA) dispenser. Following incubation at 37 C and 5% CO2 for 4 hr, 23 nL of compounds dissolved in DMSO, positive controls or DMSO only were transferred by a Pintool station (Kalypsys, San Diego, CA) and after 2 hr incubation at 37 C, one ul of 1 uM (final concentration) of Doxycycline Hyclate was added to all the wells by using a Flying Reagent Dispenser (FRD) (Aurora Discovery, San Diego, CA). After 16 hr incubation at 37 C and 5% CO2, 5 uL of ONE-Glo reagent (Promega Corporation, Madison, WI) was added to each assay plate using FRD. After 30 min incubation at room temperature, luminescence was quantified on a ViewLux plate reader (Perkin Elmer, Waltham, MA).
On the % scale 0 is the no-effect control and ±100 the full control effect.

SMILES	activity change, negative = inhibition	outcome
CCCCCCCCCCCCCCCC(=O)OC	7.03% [at 19 µM] (inactive)	–
CCCOc1ccc(C(=O)OCCN(CC)CC)cc1N	–	inactive
CCOCCOCCOC(C)=O	–	inactive
CSC(=O)c1cccc2nnsc12	–	inactive
CC(CC(=O)Cl)CC(C)(C)C (stereo not given)	–	inactive
O=C(O)/C=C(\CC(=O)O)C(=O)O	–	inactive
CCCc1ccc(O)c(OC)c1	–	inactive
COc1ccccc1N1CCN(CC(O)COc2cc(OC)c(OC)c(OC)c2)CC1 (stereo not given)	–	inactive
CNC(=O)c1c(I)c(NC(C)=O)c(I)c(C(=O)O)c1I	–	inactive
CCCCCCC(=O)c1ccccc1	–	inactive
CC[N+](C)(CC)CC	–	inactive
CC(=O)c1c(C)cc(C(C)(C)C)cc1C	–	inactive
NCC1CCC(C(=O)Oc2ccc(CCC(=O)O)cc2)CC1 (stereo not given)	–	inactive
CCCCCCCCCCCCCCBr	–	inactive
CC(=O)Nc1ccc(OCCOCCOc2ccc(NC(C)=O)cc2)cc1	–	inactive
CC(C)CC(=O)N[C@H](C(=O)N[C@H](C(=O)N[C@@H](CC(C)C)[C@@H](O)CC(=O)N[C@@H](C)C(=O)N[C@@H](CC(C)C)[C@@H](O)CC(=O)O)C(C)C)C(C)C (Isovaleryl-VV[Sta]A[Sta]-OH)	–	inactive
Cc1cc(N)no1	–	inactive
O=C(O)CCC(=O)Nc1ccc(S(=O)(=O)Nc2nccs2)cc1	–	inactive
CCCC(=O)CC	–	inactive
Cc1ccc2cccnc2c1	–	inactive

SMILES	activity change, negative = inhibition	outcome
Cc1ccc(OC(=O)CC(C)C)cc1	–	inactive
COC(=O)/C=C(\C)CCC=C(C)C	–	inactive
C=CCN(CC=C)CC=C	–	inactive
C[C@]12C=CC(=O)C=C1[C@@H](F)C[C@@H]1[C@@H]2[C@@H](O)C[C@@]2(C)[C@H]1CC[C@]2(O)C(=O)CO	–	inactive
N[C@H]1C(O)O[C@H](CO)[C@@H](O)[C@@H]1O (stereo not given in full)	–	inactive
O=S(=O)(O)c1cc(I)c(O)c2ncccc12	–	inactive
Cc1nc2ccc(Cl)cc2[nH]1	–	inactive
CCCCN(CCCC)CCCCCCN(CCCC)CCCC	–	inactive
C=CCOC(=O)CCCCCCCC	–	inactive
Cc1ccc2ccccc2n1	–	inactive
O=CN1CCCCC1	–	inactive
N#Cc1ccccc1C#N	–	inactive
CCc1ccc(CC)cc1	–	inactive
C[C@@H]1CCC[C@H](C)N1CCCC(O)(c1ccccc1)c1ccccn1 (stereo not given in full)	–	inactive
CCC(=O)OCCOc1ccccc1	–	inactive
Clc1ccc2c(c1)Nc1ccccc1S2	–	inactive
CCCC(C)C(O)CC (stereo not given)	–	inactive
C/C(Cl)=C/CCl	–	inactive
O=C(OOC(=O)c1ccccc1)c1ccccc1	–	inactive
CCCCCCCCC1CO1 (stereo not given)	–	inactive
